High-throughput results from PubChem BioAssay.
Shown are actives, neighbours in structure and some others; about 2.3% of the full set was active somewhere.
Mcl1-Noxa inh: disrupts binding of human Mcl-1 to Noxa peptide; Q07820; TR-FRET Mcl-1/Noxa peptide binding, 2 h; inhibition, % at 21.7 µM; 1.5% of 220,000 active;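 active = compounds that cut the protein-peptide binding signal by more than 50% relative to plate controls in a single-dose test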;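 note: His-tagged Mcl-1 with rhodamine Noxa BH3 peptide and terbium anti-His antibody; 0% = Mcl-1 plus Noxa peptide wells and 100% = peptide-only wells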
Mcl-1 Bim block: disrupts Bim peptide binding to human Mcl-1; Q07820; Bead-based flow cytometry, Bim peptide-Mcl-1 binding; inhibition, % at 10 µM; 0.1% of 190,000 active; AID 1009; in the data active = inhibition above about 40%;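 note: 0% = no compound tracer wells and 100% = peptide blocker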
MCL1 BIM primary: MCL1-BIM-BH3 interaction inhibition (human). Q07820. GST-MCL1 / FITC-Bim-BH3 fluorescence polarization. inhibition, % at 10.9 µM. 0.68% of 320,000 active. AID 2057;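 active = inhibition above the mean inhibition of all tested compounds plus 3 SD, set per campaign, cut at about 40% in these data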;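 note: 0% = DMSO wells and 100% = unlabeled Bim-BH3 peptide control; higher means more loss of mP so more displacement of Bim peptide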
BCLXL inh: blocks human Bcl-xL binding to Bim BH3 peptide. GST-Bcl-xL / FITC-Bim BH3 peptide fluorescence polarization. AID 2129. 0.7% of 320,000 active. inhibition, % at 10.9 µM;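 active = inhibition above the mean of all tested compounds plus 3 SD, cutoff set per campaign, cut at about 30% in these data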;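 note: 0% = DMSO wells and 100% = unlabeled Bim-BH3 peptide competitor; inhibitors lower millipolarization by displacing the labeled peptide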
Target sequence (Q07817 whole entry, looked up): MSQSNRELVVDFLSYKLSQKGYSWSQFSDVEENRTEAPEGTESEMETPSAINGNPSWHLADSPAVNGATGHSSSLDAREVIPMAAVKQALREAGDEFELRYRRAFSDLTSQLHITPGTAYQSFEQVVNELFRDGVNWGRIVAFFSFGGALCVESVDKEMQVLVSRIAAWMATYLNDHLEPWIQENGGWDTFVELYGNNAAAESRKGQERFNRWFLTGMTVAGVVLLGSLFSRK
Mcl1-Bid inh: Mcl-1/Bid interaction inhibition; TR-FRET Mcl-1/Bid-Dy647 peptide binding, 1536-well; AID 1021; 0.97% of 220,000 active; Q07820; inhibition, % at 21.7 µM;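 active = compounds that cut the binding signal by more than half at the single screening dose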;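 note: His-tagged Mcl-1 with europium anti-His antibody binding Bid BH3 peptide; 0% = Mcl-1 plus peptide wells and 100% = peptide-only wells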
GLD-1 RNA inh: GLD-1-TGE RNA interaction inhibition (C. elegans); Q17339; purified GLD-1 + fluorescein TGE RNA, fluorescence polarization; inhibition, % at 5.96 µM; 0.44% of 320,000 active; AID 2280;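 active = percent inhibition above a per-plate cutoff, the plate mean of test compounds plus 3 SD, cut at about 30% in these data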;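 note: 0% = DMSO wells with GLD-1 and probe and 100% = wells lacking GLD-1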
The depositor's hits bear a star; . = no result given.

SMILES | Mcl1-Noxa inh | Mcl-1 Bim block | MCL1 BIM primary | BCLXL inh | Mcl1-Bid inh | GLD-1 RNA inh
CCOC(=O)C1=C(C)N(C)C(=O)NC1c1cccc([N+](=O)[O-])c1 (stereo not drawn) | . | . | -3 | 3 | . | 3
O=C(COc1ncnc2sccc12)Nc1ccc2c(c1)OCCO2 | 12 | -2 | -10 | -5 | -54 | 5
Cc1cc(C(F)(F)F)c(C#N)c(SCC(=O)Nc2nc3ccccc3s2)n1 | -50 | . | 6 | 37* | -37 | 7
COc1ccc(-c2csc(Nc3ccc(S(N)(=O)=O)cc3)n2)cc1OC | 51* | 1 | 6 | 4 | -30 | 6
Nc1ccccc1NC(=O)c1ccccc1 | 3 | -3 | 0 | -2 | -25 | 0
O=C(O)CCCCCCCCCCCNC(=O)NC12CC3CC(CC(C3)C1)C2 | . | . | 1 | 3 | . | 1
COc1ccc(CN2C(=O)c3cccnc3C2O)cc1 (stereo not drawn) | 25 | 0 | 2 | -3 | 92* | 9
CCCC1(C(=O)OCC)NC(c2cc(OC)c(OC)c(OC)c2)C2C(=O)N(CC)C(=O)C21 (stereo not drawn) | 8 | 81* | 3 | 7 | -19 | 0
O=c1[nH]c(-c2ccccc2Cl)nc2c1sc(=S)n2-c1ccccc1 | 44 | 1 | . | . | 89* | .
Cc1ccc2nc(-c3ccc(SCC(=O)O)nc3)[nH]c2c1 | 31 | 1 | 6 | 1 | -4 | 2
CCOc1ccc(N2C(=O)/C(=C\c3ccc(OC)c(O)c3)S(=O)(=O)C2c2cccc([N+](=O)[O-])c2)cc1 (stereo not drawn) | -12 | 2 | 7 | 6 | -15 | 1
CSc1ccc(CN(C)C(=O)CNC(=O)c2sc3ccccc3c2Cl)cc1 | . | . | 0 | 0 | . | 2
O=c1c(-c2ccco2)[n+]([O-])c2ccccc2n1OCc1ccccc1 | 26 | 2 | 16 | 30* | -12 | 38*
C=CCn1ccc(=NC=C(C#N)C#N)c2ccccc21 | 6 | . | -11 | -4 | 2 | -10
O=C(CN1CCN(c2ccc(O)cc2)CC1)Nc1cc(S(=O)(=O)N2CCCC2)ccc1Cl | 57* | -1 | 22 | 30 | -91 | 2
COc1ccc(/C=N/NC(=O)CCN2CCN(c3ccccc3)CC2)c(OC)c1OC | 22 | -3 | -1 | -1 | -18 | -4
COc1cc(C2Nc3cc(C)c(C)cc3NC3=C2C(=O)CC(C)(C)C3)ccc1OC(C)=O (stereo not drawn) | . | . | 9 | 3 | . | 2
Cc1cccc2c3nc4ccccc4nc3n(C)c12 | . | . | 40* | 49* | . | 14
COc1ccc(N=C2S/C(=C\c3ccc(OC(C)C(=O)O)c(OC)c3)C(=O)N2CCc2c[nH]c3ccccc23)cc1 (stereo not drawn) | 82* | 2 | . | . | -16 | .
O=Cc1cn(CC(=O)N2CCCCC2)c2ccccc12 | -2 | -1 | -3 | 1 | -19 | 6
O=C1NC(=Nc2ccccc2)/C(=C/c2ccco2)S1 | 47 | -3 | 47* | 42* | -32 | -36
COC(=O)c1sc(-c2ccc(C(C)(C)C)cc2)cc1NC(=O)c1ccccc1C(=O)O | 51* | . | 8 | 6 | 8 | -1
CC(NC(=O)NC1CCCCC1)C(c1cccs1)N1CCN(c2ccccc2)CC1 (stereo not drawn) | -7 | 0 | 0 | 0 | 92* | 2
O=C(Cn1c(NCCCO)nc2ccccc21)c1ccc(Cl)cc1Cl | . | . | 1 | 2 | . | 3
Nc1cccc2[nH]c(C(F)(F)F)nc12 | 52* | -28 | 2 | 6 | 18 | -1
O=C1c2cccc3c(N4CCCCC4)ccc(c23)C(=O)N1c1cccc(O)c1 | -21 | 3 | 0 | 34* | -29 | 8
CCOc1cc(/C=C(\CC(=O)O)c2nc3ccccc3s2)ccc1OC | 13 | 0 | 2 | 6 | -1 | 3
Cc1ccc(-c2csc(NC(=O)c3ccno3)n2)cc1 | 56* | -1 | 18 | 7 | 16 | -1
CSc1nnc2ccc(-c3cccs3)nn12 | 3 | 42* | -5 | 4 | -5 | 8
